Assay [1] concerns the target Estrogen receptor (Homo sapiens) (UniProt P03372). In words: qHTS assay to identify small molecule antagonists of the estrogen receptor alpha (ER-alpha) signaling pathway using the BG1 cell line in the presence of 0.1 nM 17-beta-estradiol (AID 1259244). Also: nearly all actives have a fitted effect of over 50% in size. The essentials: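 Luciferase luminescence (ONE-Glo, 30 min at room temperature) was read after 22 hr at 37C exposure to compounds plus 17beta-estradiol at 0.1 nM final. Cells were VM7Luc4E2 with endogenous ER-alpha and an ERE-driven luciferase, pre-cultured 5 days in hormone-depleted medium.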
A general note: In qHTS, concentration-response curves come from the screen itself.

Assay [2] in a line: qHTS assay to identify small molecule HDAC inhibitors (AID 1259364). Also: nearly all actives have a fitted effect of over 45% in size. Also: potency is read from the fitted curve at half-maximal effect. Put shortly:
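Luminescence read after 30 min room-temperature HDAC-Glo incubation measures cellular class I/II HDAC activity. Compounds were applied for 2 hr at 37 C to HCT-116 wild-type cells seeded the day before.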

Assay [3] can be described thus: qHTS assay to identify small molecule HDAC inhibitors - cell viability counter screen (AID 1259365). Also: series mostly up to about 92 µM; nearly all actives have a fitted effect of over 50% in size. Put shortly: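 Wild-type HCT-116 cells, 1,500/well, cultured overnight, then compound-treated 2 h at 37 C. Viability measured as ATP luminescence with CellTiter-Glo after 30 min at room temperature.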
A short description of assay [4]: qHTS assay to identify small molecule antagonists of the sonic hedgehog signaling (Shh) pathway - cell viability counter screen (AID 1259367). Also: nearly all actives have a fitted effect of over 55% in size. Put shortly: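 Cytotoxicity was assessed in parallel with Shh reporter activity by measuring live-cell protease fluorescence (CellTiter-Fluor) in NIH/3T3 cells stably carrying Gli1-Luc, treated with compound under conditioned medium stimulation for 23 hr plus 1 hr reagent incubation.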

Assay [5] in a line: qHTS assay to identify small molecule agonists of the sonic hedgehog signaling (Shh) pathway (AID 1259368; calls by dose curve;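 also: NIH/3T3-derived 3T3Gli1-Luc cells carrying a stable Gli1-driven firefly luciferase reporter; series mostly up to about 92 µM; nearly all actives have a fitted effect of over 15% in size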). The essentials:
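Luminescence was read after 30 min at room temperature with luciferase reagent. Before that, 3T3Gli1-Luc cells (NIH/3T3 clone, stable Gli1-Luc reporter; 2,000/well) were exposed to compounds for 24 hr at 37C, 5% CO2, compounds being added 4 hr post-plating.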

The nature of assay [6]: qHTS assay to identify small molecule agonists of the sonic hedgehog signaling (Shh) pathway - cell viability counter screen (AID 1259366). Also: nearly all actives have a fitted effect of over 50% in size. The essentials: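 NIH/3T3-derived Gli1-Luc reporter cells, 2,000 per well, received compound after 4 h and were treated about 23 h at 37C. Viability measured in the same wells by CellTiter-Fluor fluorescence after 1 h.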
Assay [7] in a line: qHTS assay to identify small molecule antagonists of the sonic hedgehog signaling (Shh) pathway (AID 1259369; calls by dose curve; also: nearly all actives have a fitted effect of over 45% in size; also: potency is read from the fitted curve at half-maximal effect). The essentials:
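Antagonist mode: compound added to 3T3 Gli1-Luc cells followed by conditioned-medium stimulation, 24 h at 37 C, 5% CO2. Inhibition taken as loss of Gli1-driven luciferase luminescence.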

In assay [8] the target is Estrogen receptor beta (Homo sapiens) (UniProt Q92731). As to the kind of experiment: qHTS assay to identify small molecule agonists of the estrogen receptor beta (ER-beta) signaling pathway (AID 1259377; active = well fitted activation curve with a large enough effect in the signal ratio in the repeat runs, not every such curve was filed as active; the % refers to the signal ratio; also: potency is read from the fitted curve at half-maximal effect). The essentials: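 ER-beta-UAS-bla HEK293T cells in medium with 2% charcoal-stripped FBS were exposed to compounds for 16 h at 37C. Beta-lactamase reporter activity was read as fluorescence after 2 h with LiveBLAzer B/G FRET substrate at room temperature.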

For assay [9] the target is unchanged. In words: qHTS assay to identify small molecule antagonists of the estrogen receptor beta (ER-beta) signaling pathway (AID 1259378; active = well fitted inhibition curve with a large enough effect in the signal ratio in the repeat runs, not every such curve was filed as active; the % refers to the signal ratio). Put shortly: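 ER-beta-UAS-bla HEK293T (GripTite) cells in 2% charcoal-stripped FBS medium were preincubated 6 hr at 37C, dosed with compound, then stimulated with 1 nM E2 (final) for 16 hr; beta-lactamase reporter read by B/G FRET fluorescence after 2 hr substrate loading.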

Assay [10] can be described thus: qHTS assay to identify small molecule phospholipidosis (PLD) inducers (AID 1259344; active = well fitted curve in the direction sought with a large enough effect; an effect the other way counts as inactive or inconclusive). Put shortly: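 Cells (HepG2, 900 per well) attach for 4 h, receive LipidTOX Red and compound together, incubate 24 h at 37 C, are fixed 30 min with paraformaldehyde/Hoechst, then imaged at one site per well.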

Where “and” joins values, the source holds several entries; their conditions need not be identical. Equal values may be shown once. Results filed as inconclusive are left out. The source holds several records for some structures; these can differ, active in one and inactive in another. Calls of active or inactive are those of the source. Unless noted, calls follow the shape of the dose curve; as a rule, active = well fitted curve in the direction sought with a large enough effect in the repeat runs; inconclusive = weak or mixed curves; inactive = no such curve, though single readings can be large; an effect the other way counts as inactive or inconclusive.

Sequence of Estrogen receptor (Homo sapiens) (P03372 whole entry, looked up): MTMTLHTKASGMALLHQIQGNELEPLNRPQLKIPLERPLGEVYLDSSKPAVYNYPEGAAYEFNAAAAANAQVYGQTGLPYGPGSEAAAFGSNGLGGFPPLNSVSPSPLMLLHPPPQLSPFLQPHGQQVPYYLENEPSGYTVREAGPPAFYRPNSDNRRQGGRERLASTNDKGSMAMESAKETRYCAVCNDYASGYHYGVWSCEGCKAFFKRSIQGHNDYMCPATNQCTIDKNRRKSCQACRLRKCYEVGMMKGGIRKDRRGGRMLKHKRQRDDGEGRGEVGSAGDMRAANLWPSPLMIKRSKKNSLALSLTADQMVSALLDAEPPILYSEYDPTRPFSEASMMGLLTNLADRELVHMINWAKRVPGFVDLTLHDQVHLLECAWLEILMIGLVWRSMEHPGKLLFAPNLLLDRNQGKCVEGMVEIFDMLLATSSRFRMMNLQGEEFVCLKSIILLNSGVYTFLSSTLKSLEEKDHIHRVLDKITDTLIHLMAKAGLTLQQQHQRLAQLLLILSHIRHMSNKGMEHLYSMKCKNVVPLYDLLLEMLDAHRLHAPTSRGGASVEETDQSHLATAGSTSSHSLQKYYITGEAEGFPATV
Sequence of Estrogen receptor beta (Homo sapiens) (Q92731 whole entry, looked up): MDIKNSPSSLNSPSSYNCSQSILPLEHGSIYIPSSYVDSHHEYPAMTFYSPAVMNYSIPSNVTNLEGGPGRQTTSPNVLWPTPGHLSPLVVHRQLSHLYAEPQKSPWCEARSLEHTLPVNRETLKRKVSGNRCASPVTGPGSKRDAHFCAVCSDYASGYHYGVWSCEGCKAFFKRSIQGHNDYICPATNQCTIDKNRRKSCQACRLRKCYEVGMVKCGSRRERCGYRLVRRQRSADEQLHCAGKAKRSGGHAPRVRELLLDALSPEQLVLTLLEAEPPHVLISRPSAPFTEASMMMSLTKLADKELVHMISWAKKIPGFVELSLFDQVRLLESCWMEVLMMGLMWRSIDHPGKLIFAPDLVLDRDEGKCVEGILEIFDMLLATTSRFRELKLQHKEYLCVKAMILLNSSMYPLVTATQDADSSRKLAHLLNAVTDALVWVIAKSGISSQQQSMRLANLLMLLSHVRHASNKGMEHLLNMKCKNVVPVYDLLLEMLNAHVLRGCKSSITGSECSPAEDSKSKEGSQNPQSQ

Regarding `CC(=O)C=C(C)C`, the Potency entry in assay [1], in assay [2] and in assay [4] was “inactive” throughout. Besides, the result in assay [3] and in assay [5] was inactive.
As to `CC(Br)C(=O)O` (stereo not drawn), the Potency entry in assay [1], in assay [2], in assay [6], in assay [4], in assay [7] and in [8] was “inactive” throughout. For the same molecule, the molecule was classed as inactive in assay [3], in [5] and in assay [9].
For `ClCc1cccnc1`, the Potency result in assay [1], in assay [2], in assay [4] and in assay [7] was “inactive” in each case. In addition, the molecule was classed as inactive in assay [3] and in assay [5].
Turning to `CN(N=O)c1ccccc1`, the Potency result in assay [1], in assay [2], in assay [4], in [7] and in [8] was “inactive” in each case. The call in assay [3], in assay [5] and in [9] was inactive.
As for `O=C(O)c1ccccn1`, the Potency result in assay [1], in [2], in assay [4], in assay [7] and in assay [8] was “inactive” throughout. Also, the call in assay [3], in assay [5] and in assay [9] was inactive.
For the molecule `CON(C)C(=O)Nc1ccc(Cl)c(Cl)c1`, the Potency result in assay [1], in assay [4] and in assay [7] was “inactive” throughout. In addition, the Potency in assay [2] was 27.4 µM (active) and 19.3 µM (active). In addition, the molecule was classed as inactive in assay [3] and in assay [5].
`COC(=O)NC(=S)Nc1ccccc1NC(=S)NC(=O)OC`: the Potency entry in [1], in [2], in assay [6], in assay [4], in [7] and in [8] was “inactive” throughout. Further, the outcome in assay [3], in [5] and in assay [9] was inactive.
`CCOP(=S)(OCC)Oc1cnc2ccccc2n1`: the Potency result in [1], in [2], in assay [4] and in assay [8] was “inactive” in each case. Moreover, the call in assay [3], in assay [5] and in assay [9] was inactive. In addition, in [7], the Potency was 27.3 µM (active).
As to `ClCCBr`, the Potency result in assay [1], in assay [2], in assay [4], in assay [7] and in assay [8] was “inactive” in each case. The result in assay [3], in assay [5] and in [9] was inactive.
As to `c1ccc(-c2ccccc2)cc1`, the Potency result in assay [1], in assay [2], in assay [4], in [7] and in [8] was “inactive” throughout. Also, the outcome in [3], in assay [5] and in assay [9] was inactive.
Regarding `CCCN(CCC)c1c([N+](=O)[O-])cc(C(F)(F)F)cc1[N+](=O)[O-]`, the Potency entry in [1], in assay [2], in assay [4] and in assay [7] was “inactive” each time. Also, the molecule was called inactive in assay [3] and in assay [5].
As to `[O-][Cl+2]([O-])O`, the Potency result in assay [1], in [2], in [6], in assay [4], in [7] and in assay [8] was “inactive” in each case. Besides, the call in [3], in assay [5] and in assay [9] was inactive.
For `CCCCN(CC)C(=O)SCCC`, the Potency result in [1], in assay [2], in assay [4], in [7] and in assay [8] was “inactive” throughout. The molecule was called inactive in assay [3], in assay [5] and in assay [9].
Consider `Cc1ccc(N)cc1N`, for which the Potency result in assay [1], in assay [2], in assay [6], in [4], in [7] and in assay [8] was “inactive” in each case. Besides, the molecule was called inactive in assay [3] and in assay [9].
Regarding `Cc1ccc(N)cc1Cl`, the Potency result in assay [1], in assay [2], in assay [6], in assay [4], in [7] and in assay [8] was “inactive” in each case. Further, the result in assay [3], in assay [5] and in [9] was inactive.
With `Cn1cc(-c2ccccc2)c(=O)c(-c2cccc(C(F)(F)F)c2)c1`, the Potency entry in assay [1], in [2] and in [7] was “inactive” each time. For the same molecule, the molecule was classed as inactive in assay [3] and in assay [5].
With `Nc1c(Cl)c(Cl)nc(C(=O)O)c1Cl`, the Potency result in assay [1], in assay [2], in assay [6], in [4], in [7] and in assay [8] was “inactive” throughout. Further, the call in assay [3], in assay [5] and in [9] was inactive.
`Cc1ccc([N+](=O)[O-])cc1C`: the Potency entry in [1], in assay [2], in [6], in assay [4], in assay [7] and in [8] was “inactive” in each case. Besides, the outcome in assay [3], in [5] and in [9] was inactive.
As to `CCCN(CCC)N=O`, the Potency result in assay [1], in [2], in assay [6], in assay [4], in [7] and in assay [8] was “inactive” in each case. Moreover, the molecule was called inactive in [3], in assay [5] and in assay [9].
Turning to `CC1C=[C-]C=C1.[C-]#[O+].[C-]#[O+].[C-]#[O+].[Mn]`, the Potency result in [1], in assay [2], in assay [6], in assay [4], in assay [7] and in assay [8] was “inactive” each time. For the same molecule, the molecule was called inactive in [3], in assay [5] and in [9].
In the case of `c1ccc(OP(Oc2ccccc2)Oc2ccccc2)cc1`, the Potency entry in assay [1], in [2], in assay [6], in assay [4], in assay [7] and in [8] was “inactive” throughout. Besides, the molecule was classed as inactive in assay [3], in assay [5] and in assay [9].
In the case of `CN1C(=O)CN=C(c2ccccc2)c2cc(Cl)ccc21`, the molecule was called inactive in assay [10], in [3] and in assay [5]. Moreover, the Potency result in assay [2] and in assay [4] was “inactive” throughout. Further, the Potency in [7] is 4.39 µM (active).
Take `CC1OC(C)OC(C)O1` (stereo not drawn): the result in assay [10], in assay [3], in assay [5] and in [9] was inactive. Further, the Potency entry in assay [2], in [4], in assay [7] and in assay [8] was “inactive” each time.
Take `CC(C)(C)OOC(=O)c1ccccc1`: the Potency entry in assay [2], in [4] and in assay [7] was “inactive” throughout. In addition, the call in assay [3], in assay [5] and in [9] was inactive. Moreover, in assay [8], the Potency is 61.2 µM (active) and inactive.
For the molecule `Nc1ccc(Oc2ccc(N)cc2)cc1`, the Potency entry in assay [2], in [6], in assay [4], in [7] and in assay [8] was “inactive” in each case. Also, the molecule was classed as inactive in assay [3] and in [5].
As for `CCc1cccc(C)c1N(C(=O)CCl)C(C)COC` (stereo not drawn), the Potency entry in assay [2], in [4], in [7] and in assay [8] was “inactive” each time. For the same molecule, the molecule was classed as inactive in [3] and in [5].
With `C[C@]12CC[C@H]3[C@@H](CC[C@@]45O[C@@H]4C(O)=C(C#N)C[C@]35C)[C@@H]1CC[C@@H]2O`, the molecule was called inactive in assay [10], in assay [3], in assay [5] and in assay [9]. The Potency result in [2], in [6] and in assay [4] was “inactive” each time. Besides, the Potency in assay [7] is 27.3 µM (active) and 13.3 µM (active).
Consider `Oc1ccccc1Cl`, for which the Potency entry in assay [2], in assay [6], in assay [4] and in [7] was “inactive” each time. For the same molecule, the result in [3] and in [5] was inactive.

Values taken from PubChem BioAssay (Tox21).
